Measurements taken from PubChem BioAssay AID1159580 (chemical genetic matrix, 2015).
Hit rate of the full screen: of about 5,500 compounds, about 2,000 (36%) were called active. Another 18% or so got no clear call; they are omitted. No stated cut-off is given here; in the data, active means normalized growth mostly below about 0.91 (no sharp cut-off); inconclusive means no clear call, values can overlap the other calls; inactive means mostly above about 0.92. The list shows a part of the results.

Assay: chemical genetic growth profiling, strain panel (AID 1159580);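 further: tested at 20 µM; growth read once vehicle control cultures reached saturation at 30 °C; 1 = growth at the plate median or of vehicle wells; lower values mean less growth of the strain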
Settings: growth OD

Measured: normalized growth

CCN(CC)C(=O)N1CCN(C)CC1
inactive: S. cerevisiae deletion strains, locus YJR075W, strain HOC1, active compounds read low 1.03 | S. cerevisiae deletion strains, locus YKL009W, strain mrt4, active compounds read low 0.989 | S. cerevisiae deletion strains, locus YKL068W, active compounds read low 1 | S. cerevisiae deletion strains, locus YKL085W, strain MDH1 (second series), active compounds read low 1.04 | S. cerevisiae deletion strains, locus YKL085W, strain MDH1, active compounds read low 1.04 | S. cerevisiae deletion strains, locus YKL160W, strain elf1, active compounds read low 0.975 | S. cerevisiae deletion strains, locus YKR001C, strain vps1, active compounds read low 1.01 | S. cerevisiae deletion strains, locus YKR026C, strain gcn3, active compounds read low 0.965 | S. cerevisiae deletion strains, locus YKR091W, strain srl3, active compounds read low 0.949 | S. cerevisiae deletion strains, locus YLL001W, strain dnm1, active compounds read low 0.997 | S. cerevisiae deletion strains, locus YLL026W, active compounds read low 0.974 | S. cerevisiae deletion strains, locus YLL041C, strain sdh2, active compounds read low 0.994 | S. cerevisiae deletion strains, locus YLR027C, strain aat2, active compounds read low 0.964 | S. cerevisiae deletion strains, locus YLR039C, strain RIC1, active compounds read low 0.975 | S. cerevisiae deletion strains, locus YLR058C, strain SHM2, active compounds read low 1.02 | S. cerevisiae deletion strains, locus YLR102C, strain apc9, active compounds read low 0.993 | S. cerevisiae deletion strains, locus YLR113W, strain HOG1, active compounds read low 1 | S. cerevisiae deletion strains, locus YLR221C, strain rsa3, active compounds read low 0.963 | S. cerevisiae deletion strains, locus YLR258W, strain gsy2, active compounds read low 0.981 | S. cerevisiae deletion strains, locus YLR262C, strain YPT6 (second series), active compounds read low 0.967 | S. cerevisiae deletion strains, locus YLR262C, strain YPT6, active compounds read low 0.976 | S. cerevisiae deletion strains, locus YLR268W, strain sec22, active compounds read low 1.01 | S. cerevisiae deletion strains, locus YLR320W, strain mms22, active compounds read low 0.974 | S. cerevisiae deletion strains, locus YLR330W, strain CHS5, active compounds read low 1.01 | S. cerevisiae deletion strains, locus YLR342W, strain FKS1 (second series), active compounds read low 1.03 | S. cerevisiae deletion strains, locus YLR342W, strain FKS1, active compounds read low 0.98 | S. cerevisiae deletion strains, locus YLR357W, strain rsc2, active compounds read low 0.937 | S. cerevisiae deletion strains, locus YLR370C, strain arc18, active compounds read low 0.97 | S. cerevisiae deletion strains, locus YLR371W, strain rom2, active compounds read low 0.99 | S. cerevisiae deletion strains, locus YLR384C, strain iki3, active compounds read low 0.989 | S. cerevisiae deletion strains, locus YLR418C, strain cdc73, active compounds read low 0.947 | S. cerevisiae deletion strains, locus YML016C, strain PPZ1, active compounds read low 1.01 | S. cerevisiae deletion strains, locus YML032C, strain rad52, active compounds read low 0.995 | S. cerevisiae deletion strains, locus YML120C, strain ndi1, active compounds read low 0.961 | S. cerevisiae deletion strains, locus YML124C, strain tub3, active compounds read low 0.99 | S. cerevisiae deletion strains, locus YMR058W, strain fet3, active compounds read low 0.979 | S. cerevisiae deletion strains, locus YMR078C, strain ctf18, active compounds read low 0.993 | S. cerevisiae deletion strains, locus YMR125W, strain sto1, active compounds read low 0.973 | S. cerevisiae deletion strains, locus YMR129W, active compounds read low 0.964 | S. cerevisiae deletion strains, locus YMR205C, strain PFK2, active compounds read low 0.97 | S. cerevisiae deletion strains, locus YMR223W, strain ubp8, active compounds read low 0.993 | S. cerevisiae deletion strains, locus YMR231W, strain pep5, active compounds read low 0.981 | S. cerevisiae deletion strains, locus YMR263W, strain SAP30, active compounds read low 1.02 | S. cerevisiae deletion strains, locus YMR307W, strain GAS1, active compounds read low 0.999 | S. cerevisiae deletion strains, locus YNL067W, strain RPL9B, active compounds read low 1 | S. cerevisiae deletion strains, locus YNL071W, strain lat1, active compounds read low 0.964 | S. cerevisiae deletion strains, locus YNL128W, strain TEP1, active compounds read low 1.02 | S. cerevisiae deletion strains, locus YNL153C, strain GIM3, active compounds read low 1.01 | S. cerevisiae deletion strains, locus YNL183C, strain NPR1, active compounds read low 0.986 | S. cerevisiae deletion strains, locus YNL209W, strain ssb2, active compounds read low 0.969 | S. cerevisiae deletion strains, locus YNL233W, strain BNI4, active compounds read low 1.01 | S. cerevisiae deletion strains, locus YNL248C, strain rpa49, active compounds read low 0.888 | S. cerevisiae deletion strains, locus YNL250W, strain rad50, active compounds read low 1.01 | S. cerevisiae deletion strains, locus YNL271C, strain bni1, active compounds read low 1 | S. cerevisiae deletion strains, locus YNL298W, strain CLA4, active compounds read low 1.03 | S. cerevisiae deletion strains, locus YNL307C, strain MCK1, active compounds read low 1 | S. cerevisiae deletion strains, locus YNL322C, strain KRE1 (second series), active compounds read low 0.979 | S. cerevisiae deletion strains, locus YNR049C, strain mso1, active compounds read low 0.942 | S. cerevisiae deletion strains, locus YNR052C, strain pop2, active compounds read low 1 | S. cerevisiae deletion strains, locus YOL006C, strain TOP1, active compounds read low 1.03 | S. cerevisiae deletion strains, locus YOL012C, strain htz1 0.747 | S. cerevisiae deletion strains, locus YOL147C, strain pex11, active compounds read low 0.986 | S. cerevisiae deletion strains, locus YOR001W, strain rrp6, active compounds read low 0.976 | S. cerevisiae deletion strains, locus YOR061W, strain CKA2, active compounds read low 1.02 | S. cerevisiae deletion strains, locus YOR069W, strain VPS5, active compounds read low 1.01 | S. cerevisiae deletion strains, locus YOR070C, strain gyp1, active compounds read low 0.994 | S. cerevisiae deletion strains, locus YOR080W, strain dia2, active compounds read low 0.985 | S. cerevisiae deletion strains, locus YOR083W, strain WHI5, active compounds read low 0.995 | S. cerevisiae deletion strains, locus YOR106W, strain vam3, active compounds read low 0.976 | S. cerevisiae deletion strains, locus YOR136W, strain idh2, active compounds read low 0.991 | S. cerevisiae deletion strains, locus YOR144C, strain elg1, active compounds read low 1 | S. cerevisiae deletion strains, locus YOR184W, strain ser1, active compounds read low 1.02 | S. cerevisiae deletion strains, locus YOR231W, strain MKK1, active compounds read low 1.02 | S. cerevisiae deletion strains, locus YOR265W, strain rbl2, active compounds read low 0.989 | S. cerevisiae deletion strains, locus YOR270C, strain vph1, active compounds read low 0.965 | S. cerevisiae deletion strains, locus YOR290C, strain snf2, active compounds read low 0.966 | S. cerevisiae deletion strains, locus YOR316C, strain cot1, active compounds read low 1 | S. cerevisiae deletion strains, locus YPL051W, strain arl3, active compounds read low 1 | S. cerevisiae deletion strains, locus YPL078C, strain atp4, active compounds read low 0.973 | S. cerevisiae deletion strains, locus YPL106C, strain sse1, active compounds read low 0.898 | S. cerevisiae deletion strains, locus YPL240C, strain hsp82, active compounds read low 0.974 | S. cerevisiae deletion strains, locus YPL241C, strain CIN2, active compounds read low 1 | S. cerevisiae deletion strains, locus YPL256C, strain CLN2, active compounds read low 1.04 | S. cerevisiae deletion strains, locus YPR119W, strain clb2, active compounds read low 0.998 | S. cerevisiae deletion strains, locus YPR141C, strain kar3, active compounds read low 0.981 | S. cerevisiae deletion strains, locus YPR163C, strain tif3, active compounds read low 1 | S. cerevisiae deletion strains, locus YPR167C, strain met16, active compounds read low 0.996 | S. cerevisiae deletion strains, strain wtn01, active compounds read low 1.01 | S. cerevisiae strains, strain wild type, active compounds read low 1.01
